Measured values taken from PubChem BioAssay AID1159580 (chemical genetic matrix, 2015).
Several values for one entry are separate records, joined by “and”; a condition that tells them apart may be missing. Equal values may be shown once. The whole screen tested about 5,500 compounds, of which about 2,000 (36%) were called active. Another 18% or so got no clear call; they are omitted. Cut-off read from the data, not from the text of the source: active = normalized growth mostly below about 0.91 (no sharp cut-off); inconclusive = no clear call, values can overlap the other calls; inactive = mostly above about 0.92. This is one part of the list.

Test: chemical genetic growth profiling, strain panel (AID 1159580);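 note: tested at 20 µM; growth read once vehicle control cultures reached saturation at 30 °C; 1 = growth at the plate median or of vehicle wells; lower values mean less growth of the strain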
Details: S. cerevisiae deletion strains, growth OD

Measured: normalized growth

CCOC(=O)c1c(C)cc(OC)cc1O
active: locus YDR101C, strain arx1, active compounds read low 0.917 | locus YDR137W, strain rgp1, active compounds read low 0.784 | locus YDR318W, strain mcm21, active compounds read low 0.902 | locus YDR392W, strain spt3, active compounds read low 0.724 | locus YDR502C, strain sam2, active compounds read low 0.921 | locus YER110C, active compounds read low 0.899 | locus YER155C, strain BEM2 (second series), active compounds read low 0.609 | locus YHR079C, strain IRE1 (second series), active compounds read low 0.912 | locus YIL125W, strain kgd1, active compounds read low 0.929 | locus YJL164C, strain tpk1, active compounds read low 0.911
inactive: locus YAL013W, strain DEP1, active compounds read low 1 | locus YAL021C, strain ccr4, active compounds read low 1.02 | locus YAL026C, strain drs2, active compounds read low 0.977 | locus YAL030W, strain snc1, active compounds read low 0.962 | locus YBL061C, strain skt5, active compounds read low 0.981 | locus YBR009C, strain hhf1, active compounds read low 0.962 | locus YBR021W, strain FUR4, active compounds read low 0.971 | locus YBR023C, strain chs3, active compounds read low 0.97 | locus YBR171W, strain sec66, active compounds read low 0.934 | locus YBR229C, strain ROT2, active compounds read low 1 | locus YBR231C, strain swc5, active compounds read low 0.987 | locus YBR279W, strain paf1, active compounds read low 0.993 | locus YCL011C, strain gbp2, active compounds read low 0.975 | locus YCL016C, strain dcc1, active compounds read low 0.971 | locus YCL029C, strain bik1, active compounds read low 0.949 | locus YCL061C, strain MRC1, active compounds read low 0.972 | locus YCL069W, strain vba3, active compounds read low 0.969 | locus YCR088W, strain abp1, active compounds read low 0.953 | locus YDL005C, strain med2, active compounds read low 1.01 | locus YDL035C, strain GPR1, active compounds read low 0.983 | locus YDL040C, strain nat1, active compounds read low 0.959 | locus YDL074C, strain BRE1, active compounds read low 0.955 | locus YDL101C, strain DUN1, active compounds read low 1.01 | locus YDL134C, strain PPH21, active compounds read low 0.996 | locus YDL185W, strain tfp1, active compounds read low 0.984 | locus YDL192W, strain arf1, active compounds read low 0.942 | locus YDR001C, strain nth1, active compounds read low 0.96 | locus YDR069C, strain doa4, active compounds read low 0.999 | locus YDR150W, strain NUM1, active compounds read low 1.01 | locus YDR159W, strain sac3, active compounds read low 0.926 | locus YDR162C, strain NBP2, active compounds read low 1.01 | locus YDR195W, strain ref2 1.1 | locus YDR297W, strain sur2, active compounds read low 0.975 | locus YDR334W, strain swr1, active compounds read low 0.979 | locus YDR335W, strain msn5, active compounds read low 0.991 | locus YDR388W, active compounds read low 0.958 | locus YEL003W, strain gim4, active compounds read low 0.964 | locus YEL037C, strain rad23, active compounds read low 0.978 | locus YEL061C, strain CIN8 (second series), active compounds read low 0.962 | locus YEL061C, strain CIN8, active compounds read low 0.989 | locus YER015W, strain faa2, active compounds read low 0.991 | locus YER016W, strain bim1, active compounds read low 0.975 | locus YER111C, strain swi4, active compounds read low 0.985 | locus YER155C, strain BEM2, active compounds read low 0.985 | locus YER167W, strain BCK2, active compounds read low 0.935 | locus YFR010W, strain ubp6, active compounds read low 0.99 | locus YGL078C, strain dbp3, active compounds read low 0.963 | locus YGL086W, strain mad1, active compounds read low 0.943 | locus YGL167C, strain pmr1, active compounds read low 0.973 | locus YGL173C, strain kem1, active compounds read low 0.985 | locus YGL227W, strain vid30, active compounds read low 0.963 | locus YGL240W, strain doc1, active compounds read low 0.903 | locus YGL248W, strain PDE1, active compounds read low 1 | locus YGL253W, strain hxk2, active compounds read low 0.994 | locus YGR078C, strain PAC10, active compounds read low 0.965 | locus YGR135W, strain pre9, active compounds read low 0.912 | locus YGR229C, strain SMI1, active compounds read low 0.972 | locus YGR252W, strain gcn5, active compounds read low 0.918 | locus YHR013C, strain ard1, active compounds read low 0.969 | locus YHR027C, strain rpn1, active compounds read low 0.988 | locus YHR030C, strain SLT2, active compounds read low 0.983 and 0.948 | locus YHR079C, strain IRE1, active compounds read low 0.956 | locus YHR094C, strain hxt1, active compounds read low 0.946 | locus YHR129C, strain ARP1, active compounds read low 0.983 | locus YHR142W, strain chs7, active compounds read low 0.918 | locus YHR200W, strain rpn10, active compounds read low 0.926 | locus YIL066C, strain RNR3, active compounds read low 1 | locus YIL073C, strain SPO22, active compounds read low 0.891 | locus YIR030C, strain dcg1, active compounds read low 0.94 | locus YJL092W, strain hpr5, active compounds read low 0.96 | locus YJL095W, strain BCK1 (second series), active compounds read low 0.976 | locus YJL095W, strain BCK1, active compounds read low 0.951 and 0.943 | locus YJL115W, strain asf1, active compounds read low 0.981 | locus YJL129C, strain trk1, active compounds read low 0.933 | locus YJL134W, strain LCB3, active compounds read low 0.988 | locus YJL154C, strain vps35, active compounds read low 0.97 | locus YJL166W, strain qcr8, active compounds read low 0.97 | locus YJL168C, strain set2, active compounds read low 0.959 | locus YJL187C, strain SWE1 (second series), active compounds read low 1 | locus YJL187C, strain SWE1, active compounds read low 0.979 | locus YJR043C, strain POL32, active compounds read low 0.921 | locus YJR066W, strain TOR1, active compounds read low 0.9
